Assay outcomes (PubChem)
This is a sample that favours compounds with a hit; in the whole collection about 6.5% have one here.
FMDV inh: blocks foot and mouth disease virus | FMDV antiviral cell-based qHTS | Potency, µM (top dose mostly 57.9 µM), actives largely listed as inhibitors | 410,000 tested, 1.2% active | AID 1159524; calls by dose curve; tested in HEK293T cells; note: read-out not given here; nearly all actives have a fitted effect of over 45% in size
HCMV inh: blocks human cytomegalovirus replication; HFF cells, HCMV-luciferase reporter, 72 h; hits give low values; activity change, negative = inhibition, % at 57.5 µM; 410,000 tested, 4.5% active; in the data active = activity change below about -60%; inconclusive = no clear call, values can overlap the other calls; inactive = above about -39%
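HFF cells seeded 16 h at 37C, treated with compounds, infected with luciferase-reporter HCMV at MOI 1 PFU/cell; luciferase read at 72 h post infection, normalized to buffer-only and Salinomycin controls.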
VACV Venus inh: vaccinia inhibition (Venus reporter) | Vaccinia virus Venus reporter expression, fluorescence | Potency, µM (highest dose often 36.5 µM), actives largely listed as inhibitors | 330,000 tested, 0.46% active | AID 720580; calls by dose curve; tested in A549 cells; note: nearly all actives have a fitted effect of over 30% in size
Vaccinia mCherry: inhibitors of vaccinia virus infection (mCherry reporter signal); Vaccinia virus mCherry reporter infection, fluorescence; Potency, µM (doses to about 36.5 µM), most hits filed as inhibitors; 310,000 tested, 0.63% active; AID 720579; calls by dose curve; tested in A549 cells; note: nearly all actives have a fitted effect of over 35% in size
LASV entry inh: inhibitors of Lassa virus binding or cell entry; 300,000 tested, 1.2% active; Potency, µM (highest dose often 37.9 µM), hits mostly inhibitors; Lassa virus pseudotype entry inhibition, cell reporter; calls by dose curve; tested in HEK293 cells; note: nearly all actives have a fitted effect of over 50% in size
MARV entry inh: inhibitors of Marburg virus binding or cell entry | 300,000 tested, 1.8% active | Potency, µM (top dose mostly 37.8 µM), actives largely listed as inhibitors | Marburg virus pseudotyped entry inhibition, cell reporter; calls by dose curve; tested in HEK293 cells
Large screens that a line does not name were inactive.

CC(C)(C)c1nc(N2CCN(C(=O)c3ccco3)CC2)c2nnn(Cc3ccccc3)c2n1	FMDV inh 28.2µM, HCMV inh inconclusive, LASV entry inh 25.9µM, MARV entry inh inconclusive (no result: VACV Venus inh, Vaccinia mCherry)
Cc1ccc(C)c(S(=O)(=O)N2CCCOC2CNC(=O)C(=O)NCCc2ccccc2)c1 (stereo not given)	HCMV inh inconclusive, LASV entry inh inconclusive, MARV entry inh inconclusive
COc1c(Cl)cc(-c2noc(C)c2C(=O)NCc2ccc3c(c2)OCO3)cc1Cl	none
CN(C)c1ncc2nc(CCc3ccccc3)c(=O)n(C[C@H]3CCCO3)c2n1	none (no result: HCMV inh, VACV Venus inh, Vaccinia mCherry, LASV entry inh, MARV entry inh)
Cc1cccc(C(=O)OCC(=O)NC2CCCCCCC2)c1	HCMV inh -64 (no result: VACV Venus inh, Vaccinia mCherry, LASV entry inh, MARV entry inh)
CC1OC2CC(=O)OC2C2=C1C(=O)c1c(O)cccc1C2=O (stereo not given)	HCMV inh -106.4 (no result: FMDV inh, VACV Venus inh, Vaccinia mCherry, LASV entry inh, MARV entry inh)
CC(C)C[C@H]1CNC(=S)N1CC1CCCN1C[C@H](Cc1ccc(O)cc1)N1C[C@H](Cc2ccccc2)N(CC2CCCCC2)C1=S (stereo not given in full)	HCMV inh -62, Vaccinia mCherry inconclusive (no result: LASV entry inh, MARV entry inh)
O=C(CSc1ncccn1)NCC1Cc2cccc(-c3ncccn3)c2O1 (stereo not given)	none (no result: HCMV inh, LASV entry inh, MARV entry inh)
CCCC(=O)N1CC2(CCN(C)CC2)c2c(n(C)c3cc(OC)ccc23)[C@H]1CO	none (no result: FMDV inh, VACV Venus inh, Vaccinia mCherry, LASV entry inh, MARV entry inh)
CN([C@H]1CCS(=O)(=O)C1)S(=O)(=O)c1cccc2nsnc12	none (no result: FMDV inh, HCMV inh, VACV Venus inh, Vaccinia mCherry, LASV entry inh)
CCc1ccccc1-n1nnnc1SCC(=O)Nc1cc(C)on1	none
Cc1ccc2nc(/N=C(\N)NC(=O)N3c4ccccc4Sc4ccccc43)nc(C)c2c1	HCMV inh -65
Cc1oc(-c2ccc(Cl)cc2)nc1CN1CCCC(C(=O)NC2CC2)C1 (stereo not given)	none (no result: VACV Venus inh, Vaccinia mCherry, LASV entry inh, MARV entry inh)
CCN1CCc2c(sc(-n3cccc3)c2C(C)NC(=O)Nc2ccccc2C)C1 (stereo not given)	HCMV inh -67 (no result: MARV entry inh)
Cc1sc2ncnc(N3CCC(C(=O)N(C)CC(=O)Nc4ccc(Cl)c(C(F)(F)F)c4)CC3)c2c1C	FMDV inh inconclusive, HCMV inh inconclusive, VACV Venus inh inconclusive, Vaccinia mCherry 10µM, LASV entry inh 7.1µM, MARV entry inh inconclusive
Cc1ccc(C)c(-n2nnnc2Sc2nnnn2-c2ccccc2)c1	FMDV inh 16µM, HCMV inh -97, LASV entry inh inconclusive, MARV entry inh 15µM (no result: VACV Venus inh, Vaccinia mCherry)
COc1cc(-c2cc(C)c3c(OC)ccc(OC)c3n2)cc2c1OCCN(Cc1cn(C)nc1C)C2	none (no result: HCMV inh, LASV entry inh, MARV entry inh)
O=C(c1cccc([N+](=O)[O-])c1)N1c2nc(-c3ccco3)nn2C2(CCCCC2)[C@@H]2CCCC[C@@H]21	HCMV inh -77
CCOCCCNCc1ccc(OC)cc1	none
COC(=O)[C@]1(C=C2c3ccccc3C[C@H](OC)[C@@H]2C)[C@@H]2CC=C[C@@H]21	none (no result: FMDV inh, HCMV inh, VACV Venus inh, Vaccinia mCherry, LASV entry inh)
C[C@@H]1CCCCO[C@@H](CN(C)Cc2ccc3c(c2)OCO3)[C@@H](C)CN([C@H](C)CO)C(=O)c2cc(NS(=O)(=O)c3ccccc3)ccc2O1	FMDV inh inconclusive, HCMV inh -68.7, VACV Venus inh inconclusive (no result: LASV entry inh, MARV entry inh)
Cc1ccc(C(=O)NCCN(C)C)c(C)c1	LASV entry inh inconclusive
NC(=S)NCc1cccnc1	none (no result: VACV Venus inh, Vaccinia mCherry, LASV entry inh, MARV entry inh)
Cn1nnnc1SCCCNCc1ccccc1OCc1ccccc1Cl	HCMV inh -63, MARV entry inh inconclusive
Clc1ccc(-n2nnnc2Sc2ncnc3sccc23)cc1	FMDV inh 39.8µM, HCMV inh -81.1, LASV entry inh inconclusive, MARV entry inh inconclusive (no result: Vaccinia mCherry)
C=CCCC1(C(=O)c2ccccc2)C(=O)C(CC=C(C)C)=C(OC)C(CC=C(C)C)(CCC=C(C)C)C1=O (stereo not given)	LASV entry inh inconclusive (no result: FMDV inh, HCMV inh, VACV Venus inh, Vaccinia mCherry)
CC1=C(C(=O)OCC2CCCCC2)C(c2ccc(F)cc2F)CC(=O)N1 (stereo not given)	FMDV inh inconclusive, HCMV inh -104.9, MARV entry inh inconclusive
Cc1ccc2cc(CN(CCN(C)C)C(=O)Nc3ccc(Cl)cc3)c(=O)[nH]c2c1	LASV entry inh inconclusive, MARV entry inh inconclusive
CCOC(=O)c1ccc(Nc2nc3ccccc3nc2NS(=O)(=O)c2ccc(Cl)cc2)cc1	FMDV inh inconclusive, VACV Venus inh inconclusive, Vaccinia mCherry 10µM (no result: MARV entry inh)
O=C(CCNC(=O)c1ccc([N+](=O)[O-])cc1)NC1CCCc2ccccc21 (stereo not given)	LASV entry inh inconclusive, MARV entry inh 2µM
COc1ccc(Cn2ccc3nc(C)c(C(=O)NCc4ccc(C)cc4)cc3c2=O)cc1	FMDV inh inconclusive (no result: MARV entry inh)
O=C(Nc1ccc(F)cc1)N1CCN(c2nc3ccccc3s2)CC1	FMDV inh 28.2µM, HCMV inh inconclusive, VACV Venus inh inconclusive (no result: Vaccinia mCherry)
COc1ccc(-n2c(CSc3ccc(Cl)cc3)n[nH]c2=S)cc1	none (no result: FMDV inh, VACV Venus inh, Vaccinia mCherry, LASV entry inh, MARV entry inh)
O=c1[nH]cnc2c1c(-c1ccccc1)cn2-c1cccc(Cl)c1	none (no result: VACV Venus inh, Vaccinia mCherry, LASV entry inh, MARV entry inh)
O=C(Nc1ccc(-c2nc3cccnc3s2)cc1)C1CCCO1 (stereo not given)	LASV entry inh inconclusive, MARV entry inh 2.59µM
COC(=O)[C@@H]1CCCN1C(=O)c1c(OC)cc(=O)n2c1CCN(Cc1ccc3cccnc3c1)CC2	none (no result: HCMV inh, LASV entry inh, MARV entry inh)
O=C(c1ccc(Cl)cc1)C1CCCN(Cc2ccc3c(c2)OCCO3)C1 (stereo not given)	MARV entry inh inconclusive
COc1ccc(S(=O)(=O)N2CCCC(C(=O)Nc3cccc(C(C)=O)c3)C2)cc1 (stereo not given)	FMDV inh inconclusive, HCMV inh -66, MARV entry inh inconclusive (no result: Vaccinia mCherry)
CCn1ncc([C@@H]2C[C@H]3CN(Cc4cccc(Cl)c4)C(=O)[C@]34CCCN24)c1C	none
Cc1nc2cc(NC(=O)[C@@H]3C[C@@H](Sc4ccccn4)CN3Cc3cccc(Cl)c3)ccc2s1	none (no result: HCMV inh, LASV entry inh, MARV entry inh)
NS(=O)(=O)c1ccc(CCNC(=O)c2ccc(Cl)c(S(=O)(=O)N3CCCCC3)c2)cc1	FMDV inh 45µM, HCMV inh inconclusive, LASV entry inh inconclusive, MARV entry inh inconclusive
O=C(Cc1ccccc1)N/N=C/c1cc(Br)cc(Cl)c1O	VACV Venus inh inconclusive, Vaccinia mCherry 13µM, LASV entry inh inconclusive, MARV entry inh inconclusive
CN1CCN(CCCNC(=O)Cn2c(-c3cccs3)cc3cc(Cl)ccc32)CC1	HCMV inh -69.1 (no result: MARV entry inh)
